# Compound activity (PubChem)
# An excerpt weighted towards active compounds, which were near 4.8% of everything screened.
# DAX1 inh-1 = blocks DAX1 repression of SF-1 activated StAR promoter | HEK293T StAR-luciferase reporter, SF-1/DAX-1 repression relief | inhibition, % at 6.8 µM | actives 1.1% (n = 370,000);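 active = inhibition above the mean over all tested compounds plus 3 SD, cut at about 3.6% in these data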;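 note: 0% = DAX-1 cells with DMSO and 100% = cells lacking DAX-1 with DMSO; higher inhibition means more luminescence from relief of DAX-1 repression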
# NR1D1 modulator = modulates human Rev-erb alpha binding to DNA; P20393; actives 0.79% (n = 370,000); Rev-erbα–FITC-DNA binding, fluorescence polarization, 90 min; activity, % at 10 µM;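 active = activity above about 14%, limit read from the data; passing the limit was not always enough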;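 note: 0% = DMSO wells with 35 nM protein and 100% = DMSO wells with 750 nM protein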
# Target sequence (P20393 whole entry, looked up): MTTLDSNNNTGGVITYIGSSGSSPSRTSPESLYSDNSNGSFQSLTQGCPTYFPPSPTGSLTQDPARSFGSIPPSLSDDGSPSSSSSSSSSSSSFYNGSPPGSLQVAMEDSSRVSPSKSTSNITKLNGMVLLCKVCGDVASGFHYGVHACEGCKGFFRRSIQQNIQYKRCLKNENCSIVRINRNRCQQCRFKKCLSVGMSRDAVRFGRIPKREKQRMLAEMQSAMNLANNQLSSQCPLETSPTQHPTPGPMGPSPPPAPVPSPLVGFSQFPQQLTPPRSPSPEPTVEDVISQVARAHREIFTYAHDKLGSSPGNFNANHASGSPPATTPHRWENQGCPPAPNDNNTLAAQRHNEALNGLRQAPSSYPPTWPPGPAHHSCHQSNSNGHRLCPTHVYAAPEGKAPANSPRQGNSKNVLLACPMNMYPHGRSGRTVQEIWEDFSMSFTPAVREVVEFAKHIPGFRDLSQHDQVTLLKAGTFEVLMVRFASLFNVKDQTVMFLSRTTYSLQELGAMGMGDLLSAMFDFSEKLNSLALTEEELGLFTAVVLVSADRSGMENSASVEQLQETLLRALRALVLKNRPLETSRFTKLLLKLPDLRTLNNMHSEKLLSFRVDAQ
# DAX1 inh-2 = inhibitors of human orphan nuclear receptor DAX1 (NR0B1); P51843; HEK293 Gal4-DAX1 luciferase reporter, luminescence; inhibition, % at 6.75 µM; actives 0.99% (n = 340,000);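 active = inhibition above the mean over all tested compounds plus 3 SD, cut at about 4.2% in these data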;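 note: 0% = DAX1-transfected cells with DMSO and 100% = empty-vector control cells with DMSO; inhibition shows as a rise in luminescence from relieved DAX1 repression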
# hgDAF-12 ag = agonists of H. glycines DAF-12 nuclear receptor; HEK293 GAL4-hgDAF12 UAS-luciferase reporter, agonist luminescence; normalized to butyrate control; activation, % at 6.8 µM; actives 1.8% (n = 370,000); AID 687014;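 active = activation above a cutoff set at the mean of all screened compounds plus 3 SD, cut at about 10% in these data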;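 note: 0% = DMSO wells and 100% = sodium butyrate wells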
# hcDAF12 agonist = activators of H. contortus DAF-12 nuclear receptor | HEK293 hcDAF-12 lit1-tk-luc reporter, luminescence; 0% DMSO, 100% Δ7-dafachronic acid | activation, % at 6.8 µM | actives 1.4% (n = 370,000);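 active = activation above the mean of all tested compounds plus 3 SD, cut at about 5.5% in these data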;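 note: 100% = response to 3 µM Δ7-dafachronic acid high control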
# ssDAF-12 act = S. stercoralis DAF-12 activation, primary screen | activation, % at 6.8 µM | HEK293 ssDAF-12/GRIP1 lit1-tk-luc reporter, luminescence; % of 3 µM dafachronic acid response | actives 1% (n = 370,000);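 active = activation above the mean over all tested compounds plus 3 SD, cut at about 0.9% in these data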;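 note: 0% = DMSO-only wells and 100% = 3 µM delta7-dafachronic acid wells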
# * marks the source's active call; other numbers are inactive results; nt = no result given.
SMILES,DAX1 inh-1,NR1D1 modulator,DAX1 inh-2,hgDAF-12 ag,hcDAF12 agonist,ssDAF-12 act
O=C(NCSc1ccncn1)c1ccccc1,0,-4,4.9*,2,-1,-1
C#CCOCCOCCOCCNc1nc(N2CCN(C(=O)[C@H]([C@@H](C)CC)n3cc(CCCCN)nn3)CC2)nc(N2CCN(C(=O)[C@H](Cc3ccc(O)cc3)n3cc(CCO)nn3)CC2)n1,nt,-1,nt,-2,-2,-2
COc1ccc(C(=O)Nc2nc3cc(OC)c(OC)cc3c(=O)[nH]2)cc1,0,-11,1,1,-1,-1
COc1ccccc1OCc1cc(C(=O)N2CC3C[C@@H]4CC2C[C@H](C3)C4)no1,3.7*,8,2,12*,1,-1
Cc1cc(C(=O)NN)c(C)o1,1,-4,6.2*,5,1,-1
COC(=O)C1CN(Cc2ccc(C)cc2)CCS(=O)(=O)N1Cc1cn(Cc2ccccc2)nn1 (stereo unspecified),-1,-7,nt,2,-4,-1
O=C(Cn1sc2ccccc2c1=O)NC12CC3CC(CC(C3)C1)C2,nt,nt,1,nt,nt,nt
O=CNc1cc(-c2ccccc2)cn2c(-c3ccc(F)c(Cl)c3)cnc12,1,14,nt,2,-1,1.5*
CCCCOc1ccc(C(=O)NC2CCCCN(Cc3ccc(Cl)cc3)C2=O)cc1 (stereo unspecified),-2,0,nt,-2,-5,-1
CC1=NN(C(N)=S)C(=O)C1N=Nc1ccccc1 (stereo unspecified),1,2,0,-1,0,-1
O=C(CN1CCOc2ccccc21)NC1CC1,1,-2,3,2,6.5*,2.1*
O=C(CCC(=O)c1ccc[nH]1)c1ccc(Cl)cc1,1,-8,3,12*,6.0*,-1
CN1CCN(NC(=O)CN2C(=O)S/C(=C\c3c(Cl)cccc3Cl)C2=O)CC1,-1,-1,5.2*,-1,0,-1
CSc1sc(C(=O)NN)c2c1C1(CCC2)SCCS1,0,4,5.8*,1,1,-1
CCC(NC(=O)C1CCCN(c2ncccn2)C1)c1ccccc1 (stereo unspecified),0,4,nt,-1,0,-1
Fc1ccc(OCc2nc(-c3ccc(Br)o3)no2)c(F)c1,1,-2,1,9,2,-1
CCN1CCCC1CNC(=O)Cn1cc2c(n1)CCC(C)C2 (stereo unspecified),0,0,4.5*,3,3,-1
COC(=O)c1cc(-c2ccc(Cl)s2)c(=O)n2c1CCC2,1,17,nt,2,6.5*,-1
Cc1ccccc1/C=C1\CCCc2ccccc2C1=O,3,3,6.0*,10,4,1
COC(=O)[C@@H](Cc1ccccc1)NC(=O)[C@H]1O[C@@H](n2cnc3c(=O)[nH]c(N)nc32)[C@H](O)[C@@H]1O,0,-4,nt,-1,0,-1
O=C(N/N=C/C1CCCCC1)c1cc(Cl)ccc1O,0,-1,0,0,1,-1
Cc1ccc(OC/C(=N\O)C(C)(C)C)c([N+](=O)[O-])c1,1,-4,1,2,1,-1
O=C(NCc1ccncc1)c1ccc2nc(Cc3ccccc3F)oc2c1,-3,3,-1,-2,-1,-2
N#Cc1ccccc1OCC(=O)NC(=O)NCc1ccco1,1,-6,7.0*,11*,1,-1
CC(=O)Nc1ccccc1OCC(=O)NC(C)c1ccccc1 (stereo unspecified),0,-5,-1,1,4,1.0*
COc1ccc(Br)c(-c2nnc(CS(=O)(=O)c3ccccc3)o2)c1,1,-3,0,11*,0,-1
CC(=O)c1ccc(NC(=O)C2Cc3ccccc3CN2C(=O)c2ccccc2)cc1 (stereo unspecified),0,5,-1,3,6.0*,0
Nc1[nH]c(C(=O)c2ccccc2)c(-c2ccc3ccccc3c2)c1C(=O)NCc1ccc(F)cc1,1,2,nt,-3,0,0
CC(C)[C@@H](CO)N1Cc2nnn(Cc3ccccc3)c2-c2ccccc2S1(=O)=O,1,-1,nt,4,3,-1
